Where “and” joins values, the source holds several entries; their conditions need not be identical. Equal values may be shown once. Compounds without any hit were thinned out: in the full panel of roughly 79,000, 15% have a hit. More than one record can exist for a structure, and the calls need not agree. Calls of active or inactive are those of the source. Cut-off read from the data, not from the text of the source: active = growth inhibition above about 70%; inactive = the rest.

Assay [1] can be described thus: NCI Yeast Anticancer Drug Screen. Data for the rad50 strain (AID 155).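 Note: 0% = growth of vehicle-only cultures of the same strain.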 Conditions: S. cerevisiae rad50 strain growth inhibition, stronger effect = higher value. The essentials: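 Growth of the mutant yeast was measured after compound exposure and referenced to vehicle-treated cultures.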
Assay [2] is described as follows: NCI Yeast Anticancer Drug Screen. Data for the mec2-1 strain (AID 157). The note with it: S. cerevisiae mec2-1 strain, stronger effect = higher value. The essentials:
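Readout is yeast growth inhibition, normalised to vehicle-treated controls, in the mec2-1 strain exposed to compound.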

Assay [3] in a line: NCI Yeast Anticancer Drug Screen. Data for the sgs1 mgt1 strain (AID 161).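 Note: 0% = growth of cultures given vehicle only.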 Conditions: S. cerevisiae sgs1 mgt1 strain, stronger effect = higher value. The essentials:
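Growth of a repair-deficient yeast mutant was monitored after compound treatment and expressed as inhibition relative to vehicle-treated cultures.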

Assay [4] is described as follows: NCI Yeast Anticancer Drug Screen. Data for the cln2 rad14 strain (AID 165).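 Note: 0% = growth equal to vehicle treated cultures.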 The note with it: S. cerevisiae cln2 rad14 strain, stronger effect = higher value. The essentials:
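Relative to vehicle controls, growth inhibition of compound-treated cln2 rad14 yeast was recorded.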

Assay [5] can be described thus: NCI Yeast Anticancer Drug Screen. Data for the bub3 strain (AID 167). Conditions: S. cerevisiae bub3 mutant strain, stronger effect = higher value. The essentials: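 Whole-cell yeast assay. The mutant strain was incubated with compounds, and growth inhibition was determined by comparison with vehicle-treated cells.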
Assay [6] is described as follows: NCI Yeast Anticancer Drug Screen. Data for the mlh1 rad18 strain (AID 175). Conditions: S. cerevisiae mlh1 rad18 strain growth inhibition, stronger effect = higher value. The essentials:
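Test agents were incubated with a yeast strain of defined genotype (DNA damage repair defect). Inhibition of growth was derived by comparison with vehicle-exposed cultures.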

Where [7] appears, read: at 5.0 µM (retest, dose inferred, filed as 0.5).
Where [8] appears, read: at 50.0 µM (retest, dose inferred, filed as 5.0).

Take `c1ccc(CSC(SCc2ccccc2)(c2ccccc2)c2ccccc2)cc1`: the growth inhibition in assay [1] (setting [7]) is 30% (inactive); in assay [1] (setting [8]) it was 88% (active); in assay [1] (at 50.0 µM) it was 14.4% (inactive) and 72% (active); in assay [2] (setting [7]) it was 13% (inactive); in assay [2] (setting [8]), 93% (active); in assay [2] (at 50.0 µM), 5.7% (inactive) and 63.5% (inactive). For the same compound, the growth inhibition in assay [3] (setting [7]) is 2% (inactive); in assay [3] (setting [8]), 90% (active); in assay [3] (at 50.0 µM) it was 14.8% (inactive) and 76.8% (active); in assay [4] (setting [7]) it was 11% (inactive); in assay [4] (setting [8]), 87% (active); in assay [4] (at 50.0 µM), 18.2% (inactive) and 65.3% (inactive). In addition, the growth inhibition in assay [5] (setting [7]) is -16% (inactive); in assay [5] (setting [8]), 83% (active); in assay [5] (at 50.0 µM), 15.4% (inactive) and 74.8% (active); in assay [6] (setting [7]), 22% (inactive); in assay [6] (setting [8]), 92% (active); in assay [6] (at 50.0 µM) it was 13.7% (inactive) and 81.3% (active).

On to `COc1cc2c(cc1O)C1CN(C2)Cc2cc(OC)c(O)cc21`, for which the growth inhibition in assay [1] (setting [7]) was -5% (inactive); in assay [1] (setting [8]) it was 67% (inactive); in assay [1] (at 50.0 µM) it was 51.4% (inactive); in assay [2] (setting [7]) it was -3% (inactive); in assay [2] (setting [8]), 78% (active); in assay [2] (at 50.0 µM), 35% (inactive). Further, the growth inhibition is -11% (inactive) in assay [3] (setting [7]); 76% (active) in assay [3] (setting [8]); 30.3% (inactive) in assay [3] (at 50.0 µM); 2% (inactive) in assay [4] (setting [7]); 75% (active) in assay [4] (setting [8]); 79.2% (active) in assay [4] (at 50.0 µM). For the same compound, the growth inhibition in assay [5] (setting [7]) was -2% (inactive); in assay [5] (setting [8]) it was 69% (inactive); in assay [5] (at 50.0 µM), 33.7% (inactive); in assay [6] (setting [7]), 14% (inactive); in assay [6] (setting [8]) it was 80% (active); in assay [6] (at 50.0 µM), 74.3% (active).

Regarding `CCCCCCCCCCCCCCCCOP(=O)(O)OCC(NC(C)=O)C(=O)O` (stereo unspecified), the growth inhibition in assay [1] (setting [7]) is -2% (inactive); in assay [1] (setting [8]), 100% (active); in assay [1] (at 50.0 µM), 99.2% (active); in assay [2] (setting [7]), 17% (inactive); in assay [2] (setting [8]) it was 100% (active); in assay [2] (at 50.0 µM), 99.5% (active). Besides, the growth inhibition is 4% (inactive) in assay [3] (setting [7]); 95% (active) in assay [3] (setting [8]); 99.3% (active) in assay [3] (at 50.0 µM); 37% (inactive) in assay [4] (setting [7]); 99% (active) in assay [4] (setting [8]); 99.3% (active) in assay [4] (at 50.0 µM). The growth inhibition was 1% (inactive) in assay [5] (setting [7]); 97% (active) in assay [5] (setting [8]); 99.5% (active) in assay [5] (at 50.0 µM); -1% (inactive) in assay [6] (setting [7]); 99% (active) in assay [6] (setting [8]); 99.4% (active) in assay [6] (at 50.0 µM).

`O=C1c2ccccc2C(=O)c2c(O)c(O)cc(O)c21`: the growth inhibition in assay [1] (setting [7]) was 97% (active); in assay [1] (setting [8]) it was 97% (active); in assay [1] (at 50.0 µM), 88.5% (active) and 11.4% (inactive); in assay [2] (setting [7]), 99% (active); in assay [2] (setting [8]), 98% (active); in assay [2] (at 50.0 µM), 86.2% (active) and -3.5% (inactive). Also, the growth inhibition in assay [3] (setting [7]) is 98% (active); in assay [3] (setting [8]), 97% (active); in assay [3] (at 50.0 µM), 86% (active) and 14.2% (inactive); in assay [4] (setting [7]), 59% (inactive); in assay [4] (setting [8]) it was 95% (active); in assay [4] (at 50.0 µM), 72.4% (active) and 9.2% (inactive). Also, the growth inhibition in assay [5] (setting [7]) was 98% (active); in assay [5] (setting [8]), 97% (active); in assay [5] (at 50.0 µM) it was 86.1% (active) and -9.1% (inactive); in assay [6] (setting [7]) it was 99% (active); in assay [6] (setting [8]), 97% (active); in assay [6] (at 50.0 µM), 85.5% (active) and 25% (inactive).

As to `O=C1C(Cl)=C(Cl)C(Cl)(Cl)C(Cl)=C1Cl`, the growth inhibition was 24% (inactive) and 61% (inactive) in assay [1] (setting [7]); 99% (active) in assay [1] (setting [8]); 60.4% (inactive) and 64.4% (inactive) in assay [1] (at 50.0 µM); 24% (inactive) and 42% (inactive) in assay [2] (setting [7]); 100% (active) in assay [2] (setting [8]); 99.2% (active) and 52.9% (inactive) in assay [2] (at 50.0 µM). In addition, the growth inhibition was 18% (inactive) and 69% (inactive) in assay [3] (setting [7]); 99% (active) in assay [3] (setting [8]); 97.7% (active) and 66.2% (inactive) in assay [3] (at 50.0 µM); 19% (inactive) and 13% (inactive) in assay [4] (setting [7]); 99% (active) and 98% (active) in assay [4] (setting [8]); 98.7% (active) and -4.55% (inactive) in assay [4] (at 50.0 µM). Moreover, the growth inhibition in assay [5] (setting [7]) is 22% (inactive) and 19% (inactive); in assay [5] (setting [8]), 99% (active) and 100% (active); in assay [5] (at 50.0 µM), 98.8% (active) and 55.9% (inactive); in assay [6] (setting [7]), 37% (inactive) and 50% (inactive); in assay [6] (setting [8]), 99% (active); in assay [6] (at 50.0 µM) it was 98.1% (active) and 70.8% (active).

With `O=c1ccn(C2CC(O)C(COC(c3ccccc3)(c3ccccc3)c3ccccc3)O2)c(=O)[nH]1` (stereo unspecified), the growth inhibition in assay [1] (setting [7]) is 1% (inactive) and 22% (inactive); in assay [1] (setting [8]), 99% (active); in assay [1] (at 50.0 µM) it was 49.5% (inactive) and 40.2% (inactive); in assay [2] (setting [7]) it was 6% (inactive) and 7% (inactive); in assay [2] (setting [8]), 100% (active) and 99% (active); in assay [2] (at 50.0 µM), 98% (active) and 53% (inactive). Further, the growth inhibition in assay [3] (setting [7]) is -1% (inactive); in assay [3] (setting [8]), 100% (active) and 54% (inactive); in assay [3] (at 50.0 µM), 42.5% (inactive) and 52.7% (inactive); in assay [4] (setting [7]) it was 8% (inactive) and 5% (inactive); in assay [4] (setting [8]), 99% (active); in assay [4] (at 50.0 µM) it was 97.7% (active) and 56% (inactive). Further, the growth inhibition was 7% (inactive) and 1% (inactive) in assay [5] (setting [7]); 99% (active) and 98% (active) in assay [5] (setting [8]); 99.5% (active) and 16.2% (inactive) in assay [5] (at 50.0 µM); 13% (inactive) in assay [6] (setting [7]); 99% (active) and 98% (active) in assay [6] (setting [8]); 41.9% (inactive) and 51.7% (inactive) in assay [6] (at 50.0 µM).

As to `OCC(O)C(O)C(O)C(/C=N/Nc1ccccc1)=N/Nc1ccccc1` (stereo unspecified), the growth inhibition in assay [1] (setting [7]) is 2% (inactive); in assay [1] (setting [8]), -13% (inactive); in assay [1] (at 50.0 µM) it was 40.5% (inactive) and 21.7% (inactive) and 50.6% (inactive); in assay [2] (setting [7]), -2% (inactive); in assay [2] (setting [8]), -34% (inactive); in assay [2] (at 50.0 µM), -5.35% (inactive) and -4.3% (inactive) and 15.8% (inactive). Besides, the growth inhibition is 2% (inactive) in assay [3] (setting [7]); -9% (inactive) in assay [3] (setting [8]); 55.5% (inactive) and 27.6% (inactive) and 33% (inactive) in assay [3] (at 50.0 µM); 5% (inactive) in assay [4] (setting [7]); -12% (inactive) in assay [4] (setting [8]); 5.55% (inactive) and -6.8% (inactive) and -39.8% (inactive) in assay [4] (at 50.0 µM). The growth inhibition in assay [5] (setting [7]) is 5% (inactive); in assay [5] (setting [8]), 8% (inactive); in assay [5] (at 50.0 µM) it was -12.9% (inactive) and -5.05% (inactive) and -1.05% (inactive); in assay [6] (setting [7]), 20% (inactive); in assay [6] (setting [8]), 0% (inactive); in assay [6] (at 50.0 µM) it was 24.9% (inactive) and 21.1% (inactive) and 48.2% (inactive).

The values are drawn from PubChem BioAssay (NCI).
